Rows were chosen to be rich in hits. Some 8.3% of all compounds tested hit in one or more screens of this group.
VP16 counter: counter-screen for ROR gamma inhibitors: Gal4-VP16 reporter; Potency, µM (highest dose often 53.6 µM), without a hit: at the highest dose activity, negative = inhibition, hits mostly inhibitors; hit rate 3.5% among 310,000; Drosophila S2 Gal4-VP16 UAS-luciferase, luminescence, 20 h;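 further: Gal4-VP16 expression switched on by copper sulfate through the metallothionein promoter; potency means the concentration at half of the fitted maximal effect; on the % scale 0 is the no-effect control and ±100 the full control effect; nearly all actives have a fitted effect of over 50% in size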
RORg inh: inhibitors of mouse ROR gamma transcriptional activity; P51450; Drosophila S2 Gal4-RORgamma UAS-luciferase reporter, 20 h; Potency, µM (highest dose often 53.6 µM), inactives show top-dose activity change, negative = inhibition, actives largely listed as inhibitors; hit rate 5.4% among 310,000; AID 2551; further: potency means the concentration at half of the fitted maximal effect; on the % scale 0 is the no-effect control and ±100 the full control effect; nearly all actives have a fitted effect of over 60% in size
Target sequence (P51450 whole entry, looked up, the tested form may be a part): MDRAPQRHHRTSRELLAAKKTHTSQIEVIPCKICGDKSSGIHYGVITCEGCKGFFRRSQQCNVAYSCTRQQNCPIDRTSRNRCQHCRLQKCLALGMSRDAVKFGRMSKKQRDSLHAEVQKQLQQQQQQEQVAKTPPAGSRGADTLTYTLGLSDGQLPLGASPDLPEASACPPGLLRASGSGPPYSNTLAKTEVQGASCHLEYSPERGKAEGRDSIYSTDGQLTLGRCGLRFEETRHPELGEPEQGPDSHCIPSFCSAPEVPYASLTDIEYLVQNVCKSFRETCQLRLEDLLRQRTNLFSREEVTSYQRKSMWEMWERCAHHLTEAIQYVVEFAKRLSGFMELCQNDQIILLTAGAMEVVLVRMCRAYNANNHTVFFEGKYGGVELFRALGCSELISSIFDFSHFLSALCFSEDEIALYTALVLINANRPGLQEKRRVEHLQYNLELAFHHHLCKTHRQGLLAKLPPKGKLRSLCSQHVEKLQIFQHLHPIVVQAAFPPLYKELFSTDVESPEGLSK
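ROR gamma transcriptional activity was tracked as Gal4-UAS luciferase output in stably transfected Drosophila Schneider cells, with compound added 1 hr before 700 uM copper sulfate induction and a 20 hr ambient-temperature incubation.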
SW480 rereplic: induces DNA re-replication in SW480 colon adenocarcinoma cells; hit rate 1.8% among 340,000; Potency, µM (doses to about 46.1 µM), inactives show at the top dose re-replication activation, actives largely listed as activators; SW480 DNA re-replication, Hoechst DNA content imaging, 48 h; further: potency means the concentration at half of the fitted maximal effect; % of control where 0% means no effect; nearly all actives have a fitted effect of over 55% in size
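Hoechst fluorescence of nuclei (405 nm excitation, 500-530 nm emission) measured by plate-scanning imager after 48 hr compound exposure at 37 C; re-replication scored as increased number of nuclei with elevated intensity.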
BCR signal inh: inhibitors of chronic active B-cell receptor signaling. ABC-DLBCL IkBa-CBG/CBR reporter, luminescence ratio, 4 h. Potency, µM (series often up to 46.1 µM), for inactives: top-dose activity change, negative = inhibition, hits mostly inhibitors. hit rate 0.05% among 340,000; active means well fitted inhibition curve with a large enough effect in the signal ratio, with a control signal flat, not every such curve was filed as active; inconclusive means small, poorly fitted or top-dose-only effect, or effect the other way, or a change in a side signal; the % refers to the signal ratio;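 further: potency means the concentration at half of the fitted maximal effect; plate controls were basal doxycycline-induced cells for no effect and cells given 10 µM MG132 for full effect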
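Concentration-response series (up to 46 uM) were applied to TMD8 dual-reporter cells for 4 h at 37C with doxycycline. Green/red ratio, after filter-overlap correction, defined %Activity; red signal alone was normalised to basal cells and zero luminescence.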
Giardia killer: Giardia lamblia killing | Giardia lamblia trophozoite viability | activity change, % at 7.66 µM, hits read low | hit rate 0.15% among 340,000; in the data active means activity change below about -80%; inconclusive means between about -30% and that limit;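 further: parasites exposed to compound for two days anaerobically before the ATP read; on the % scale 0 is the no-effect control and ±100 the full control effect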
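Trophozoite viability was measured as ATP-dependent luminescence, read 15-30 min after reagent addition. Before that, parasites at 100 cells/well were exposed to compounds for 48 h, anaerobically, at 37 deg C.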
MCF10A rereplic: DNA re-replication induction in MCF 10a cells; MCF 10A DNA re-replication, Hoechst nuclear intensity, 48 h; Potency, µM (titrated, usually from 46.1 µM), for inactives: at the highest dose activity, positive = re-replication, hits mostly activators; hit rate 2.9% among 350,000; further: potency means the concentration at half of the fitted maximal effect; % of control where 0% means no effect; nearly all actives have a fitted effect of over 50% in size
* hit, by the source's call; ? = inconclusive; . = no result given; [ ] = dose if it differs, or a comment. Unless noted, the call rests on the fitted dose curve; in most records, active means well fitted curve in the direction sought with a large enough effect; inconclusive means small, poorly fitted or top-dose-only effect, or another doubt; inactive means no such curve, though single readings can be large; an effect the other way counts as inactive or inconclusive.

SMILES | VP16 counter | RORg inh | SW480 rereplic | BCR signal inh | Giardia killer | MCF10A rereplic
CCC1=Nc2cc(C(=O)O)ccc2Sc2ccccc21 | 0.8% | 15.1% | -2.9% | 18.7% | 4.6 | 2.3%
CCCCCCCCn1cnc2c(N)c(C)c(C)cc21 | ? | 10µM* | 11.2% | 6.1% | 12.0 | 24.5%
CCOc1ccc(NC(=O)c2ccco2)c([N+](=O)[O-])c1 | -2.6% | 29.3%[10 µM] | ? | ? | 13.7 | 23.1%
S=C1NC[C@H](Cc2ccccc2)N1CCc1cccc2ccccc12 | 5.62µM* | 1µM* | -9.6% | -0.6% | -14.4 | -8.7%
COc1ccc2c(=O)cc(-c3ccncc3)oc2c1OC | . | . | ? | . | -4.0 | ?
Cc1cc(C)c(OCC(=O)Nc2nc3ccccc3[nH]2)c(C)c1 | -27.1% | 11.2µM* | -28.9% | -5.1% | -3.8 | 0.82µM*
COc1ccc2c(c1)c(CC(=O)Nc1cc(C)ccc1C)c(C)n2C(=O)c1ccc(Cl)cc1 | -16.8% | 14.4% | 0.7% | ? | 4.3 | 6.8%
CN=c1c([N+](=O)[O-])nn(-c2ccc3c(c2)OCCO3)n1O | -22.1% | 29.9% | 16.4µM* | 2.0% | ? | 2.0%
CCOC(=O)c1nn(-c2ccccc2)c(=O)cc1SC1CCCCC1 | -6.9%[10 µM] | -7.5% | -31.8% | 1.4% | -2.9 | -57.3%
Cc1ccc(NC(=S)NC(=O)Cc2ccccc2)c(O)c1 | ? | 20µM* | -3.4% | 5.0% | 1.4 | -1.6%
CN(C)CCCOC(=O)c1sc2ccccc2c1Cl | 1.9% | -2.8% | -6.2% | 19.2% | -29.3 | 5.7%
COc1ccc2c(Cl)c(C(N)=O)sc2c1 | 14.8% | 33.5% | 2.9% | ? | 10.0 | 0.7%
O=C(NC1=NCCS1)c1ccc(Cl)c(Cl)c1 | ? | 11.2µM* | 2.8% | ? | -27.4 | 0.6%
O=C(NC(=S)Nc1ccccc1O)c1ccccc1Cl | ? | 7.08µM* | -2.1% | ? | -12.0 | ?
COc1ccccc1C1NC=C([N+](=O)[O-])C=C1[N+](=O)[O-] (configuration not stated) | ? | -44.7% | -35.9% | 5.5% | ? | -7.5%
O=C(NC1CCCC1)C(c1ccncc1)N(C(=O)c1csnn1)C1CCCC1 (configuration not stated) | 10.1% | 40.3% | 0.0% | 17.0% | -14.2 | -1.9%
CC(C)NC1(C(N)=O)CCNCC1 | . | . | 5.3% | . | -18.9 | -1.9%
CCCN1CNc2c(c(=O)[nH]c(=S)n2CCc2cccc(C)c2C)C1 | . | . | . | . | -10.0 | .
Nc1nc(-c2ccc(Oc3ccccc3)cc2)cs1 | -8.9% | 22.9% | 0.1% | ? | -25.0 | 18.5%
COCCn1c(SCC(=O)Nc2cccnc2Cl)nc2ccccc2c1=O | . | . | -1.2% | -1.3% | 17.0 | 5.4%
CCOc1ccc(C(C)NC(=O)Cc2ccccc2)cc1OCC (configuration not stated) | -4.4% | 18.0% | 14.6µM* | 1.7% | 2.4 | -5.7%
Cc1c(-c2ccccn2)c(=O)[nH]n1-c1ccc(F)cc1 | ? | 6.31µM* | 8.3% | -1.5% | -2.2 | -12.3%
CN(Cc1ccccc1)CC(O)COc1ccc(CNCc2cccnc2)cc1 (configuration not stated) | -1.2% | 9.0% | 21.2% | -2.7% | 3.1 | ?
CCc1nnc(NC(=O)CCS(=O)(=O)c2ccccc2)s1 | 7.0% | -11.8% | 18.4µM* | -15.9% | -0.7 | 14.6µM*
Cc1cc(C)c(NC(=S)N(CCN2CCCCC2)Cc2ccco2)c(C)c1 | -7.8%[10 µM] | 10µM* | 2.1% | -8.9% | -5.5 | -0.4%
SMILES | VP16 counter | RORg inh | SW480 rereplic | BCR signal inh | Giardia killer | MCF10A rereplic
Cc1oc(-c2ccc(-c3ccccc3)cc2)nc1CN(CCO)C(C)C | ? | 7.94µM* | 3.1% | ? | 17.5 | ?
CCOC(=O)N1CCN(C(=S)NC(=O)c2ccc(F)c(F)c2)CC1 | 1µM* | 0.631µM* | -20.7% | -12.8% | 3.8 | 1.5%
COc1ccc(NC(=O)COC(=O)CNC(=O)COc2ccccc2)cc1OC | . | . | 8.9% | 4.2% | -2.1 | ?
CCCn1nc(C(=O)Nc2nc(-c3ccccn3)cs2)c2ccccc2c1=O | . | . | -11.4% | -4.4% | -22.7 | 23.1µM*
CCN(C(=S)Nc1ccccc1F)C1CCCCC1 | 2.6% | 12.6µM* | 6.8% | -1.6% | -23.7 | 2.6%
Cc1cc2n(n1)C(c1ccc(N(C)C)cc1)Nc1ccccc1-2 (configuration not stated) | 1.0% | -37.3% | 20.6µM* | 10.4% | 17.0 | 20.6µM*
O=C1c2cccc3cccc(c23)C(=O)N1CCN1CCN(C(=S)Nc2ccc(F)cc2)CC1 | -2.0% | -33.3% | . | 0.7% | . | .
CC(C)(C)NC(=S)NCc1ccc2c(c1)OCO2 | ? | 11.2µM* | -0.5% | -0.6% | 1.7 | 0.9%
Cc1ccccc1NC(=O)CCN1CCN(C)CC1 | -9.6% | 10µM* | -5.2% | 3.6% | -6.6 | -0.3%
CCCCN(C)CC(O)Cn1cc(/C=C/C(=O)c2cccs2)c2ccccc21 (configuration not stated) | ? | ? | 23.1µM* | ? | 1.3 | 16.4µM*
COc1ccc(/C=N/NC(=O)c2ccccc2O)cc1CSc1ccccn1 | ? | 15.8µM* | -3.1% | ? | -20.2 | -31.0%
COC(=O)[C@@H]1C=C[C@H](C)[C@H](CCOc2ccccc2)O1 | -1.4% | -19.0% | . | . | . | .
Cc1ccc(N=C2NC(=O)/C(=C/c3cccn3C)S2)c(C)c1 | -19.4% | 10µM* | -99.6% | ? | -7.9 | -6.2%
O=C(NCCc1ccccc1)C(c1ccccc1F)N(C(=O)c1csnn1)C1CC1 (configuration not stated) | 6.0% | 14.0% | -11.4% | 4.5% | 13.1 | -0.7%
Cc1cc(N2CCN(C)CC2)ccc1NC(=O)c1c2c(nc3ccccc13)CCN(Cc1ccccc1)C2 | 11.2µM* | 11.2µM* | ? | ? | -6.3 | 23.6%
COc1ccc(S(=O)(=O)NC(CC(=O)NCC2CCCO2)c2ccco2)cc1 (configuration not stated) | 22.4µM* | 28.8% | -1.9% | 4.8% | 1.4 | 1.2%
COc1ccc(CC(=O)N2N=C(c3ccncc3)CC2(O)C(F)(F)F)cc1 (configuration not stated) | -2.7% | 11.2µM* | 18.4µM* | ? | -13.4 | ?

Screens as filed in PubChem BioAssay.
